This note sets out measurements from PubChem BioAssay.

Activity calls are given as the source filed them. The rule behind the calls is not given here.

Sequence of Pantothenate synthetase (Mycobacterium tuberculosis (strain ATCC 25618 / H37Rv)) (P9WIL5 whole entry, looked up): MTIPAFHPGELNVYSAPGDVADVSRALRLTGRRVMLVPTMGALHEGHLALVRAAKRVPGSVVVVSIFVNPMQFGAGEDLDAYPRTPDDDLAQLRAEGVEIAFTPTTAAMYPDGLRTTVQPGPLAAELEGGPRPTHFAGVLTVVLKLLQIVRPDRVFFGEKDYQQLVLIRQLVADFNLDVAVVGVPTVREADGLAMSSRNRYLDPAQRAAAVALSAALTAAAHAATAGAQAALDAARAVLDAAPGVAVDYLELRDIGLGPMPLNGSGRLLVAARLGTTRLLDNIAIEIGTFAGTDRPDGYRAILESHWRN

The test has as its target Pantothenate synthetase (Mycobacterium tuberculosis (strain ATCC 25618 / H37Rv)) (UniProt P9WIL5). Kind of test: Recombinant Mtb pantothenate synthetase (PanC) inhibitors, coupled enzyme, confirmatory (AID 375).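 Note: 0% = full reaction with vehicle and 100% = no enzyme background.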 The note with it: coupled enzyme assay; at 10 µM, stronger effect = higher value.
What is called inhibition is the percentage by which the read-out fell short of the control. `CCC1(CC)C(=O)C(C)(C)C(=O)OC1c1cccs1` (stereo not given): the inhibition is 0% (inactive). The result for `CCOc1cccc(OCCCCn2ccnc2)c1` reads 0% (inactive); that for `Cc1ccc(N(Cc2ccco2)C(=O)c2cccc(S(=O)(=O)N(C)C)c2)cc1`, 5% (inactive). Consider `Cc1cc(N2C(=O)C(O)=C(C(=O)c3ccc(C)o3)C2c2cccs2)no1` (stereo not given), for which the inhibition is 0% (inactive). On to `Cc1ccc(Cc2c(C)nc3c(C(=O)O)cnn3c2C)cc1`, for which the inhibition is 4% (inactive). The result for `C[C@]12CC[C@@H]3c4ccc(O)cc4CC[C@H]3[C@@H]1CC[C@@H]2OC(=O)CCC(=O)O` reads 8% (inactive); that for `O=C(O)CCc1ccc(-c2ccccc2)n1CC(=O)O`, 0% (inactive). For the compound `CCn1c(SCC(=O)c2ccc(OC)cc2)nnc1C(C)NC(=O)c1ccc(OC)cc1` (stereo not given), the inhibition is 3% (inactive). To `O=c1[nH]c(Nc2ccccc2)cc2ccccc12` belongs 0% (inactive); to `CC(=O)Nc1ccc(Oc2cc(C#N)c(C#N)cc2N2CCCCCC2)cc1`, 0% (inactive); to `CCn1c(CC(=O)Nc2cccc(OC)c2)nnc1SCC(=O)Nc1nccs1`, 0% (inactive). Regarding `O=C(O)c1oc2ccccc2c1-n1cccc1`, the inhibition is 6% (inactive). The result for `C=CCn1c(SCC(=O)NC2CCCCC2)nnc1-c1sc(N)nc1C` reads 7% (inactive). In the case of `CCOC(=O)c1ccc(NC(=O)COc2ccc(-n3cnnn3)cc2)cc1`, the inhibition is 0% (inactive).

As to `Cn1c(C(=O)N2CCN(C(=O)c3ccco3)CC2)cc2c(=O)n3ccccc3nc21`, the inhibition was 9% (inactive). Turning to `CCOc1ccc(N(C(C)C(=O)NC2CCCCCC2)S(C)(=O)=O)cc1` (stereo not given), the inhibition was 1% (inactive).

With `Cc1ccc(SCCC(=O)N(C)C)cc1`, the inhibition is 0% (inactive).

`CCc1nnc(NC(=O)CSc2nnc(-c3ccoc3C)n2CC(C)C)s1`: the inhibition is 0% (inactive). The result for `COc1ccc(-c2nnn(CC(=O)c3ccc4c(c3)OCCO4)n2)cc1OC` reads 0% (inactive). To `O=S(=O)(c1ccc(-c2csc(-c3cccnc3)n2)cc1)N1CCCCC1` belongs 5% (inactive). With `COc1cccc(/C=N/n2c(-c3ccco3)nc3ccccc3c2=O)c1`, the inhibition is 1% (inactive). For `CCCOc1ccc(-c2nnn(CC(=O)Nc3cccc(C(=O)OC)c3)n2)cc1`, the inhibition was 7% (inactive).

For `CC(=O)Nc1ccc(S(=O)(=O)Nc2nc3c(s2)CCCC3)cc1`, the inhibition was 2% (inactive). The result for `Cc1occc1C(=O)Nc1cccc2ccccc12` reads 0% (inactive). The result for `CCOC(=O)CN1CC23C=CC(O2)C(C(=O)Nc2ccc(C(C)=O)cc2)C3C1=O` (stereo not given) reads 6% (inactive). In the case of `COc1ccc(CCNC(=O)c2nc3ncccn3n2)cc1OC`, the inhibition was 0% (inactive). To `O=C(c1ccccc1-c1nc(-c2ccccc2)no1)N1CCCC1` belongs 0% (inactive); to `CCCc1cc(=O)n2[nH]cnc2n1`, 0% (inactive).

Turning to `O=C(Nc1cccc2c1CCCC2)C1CCN(c2nnnn2-c2ccccc2)CC1`, the inhibition was 5% (inactive). The result for `CC(C)c1ccc(S(=O)(=O)N2CCN(C(=O)c3cccc(F)c3)CC2)cc1` reads 8% (inactive). The result for `C=C(Cl)COC(=O)[C@H]1C2C=CC(C2)C1C(=O)O` (stereo not given in full) reads 2% (inactive). To `COCCN1C(=O)c2oc3c(C)cc(C)cc3c(=O)c2C1c1cccc(O)c1` (stereo not given) belongs 5% (inactive); to `O=C(NCCN1CCOCC1)c1ccc2c(c1)N(Cc1ccccc1)C(=O)CS2`, 0% (inactive); to `COc1ccc(OC)c(N(CC(=O)Nc2cccnc2)S(=O)(=O)c2ccc(OC)c(OC)c2)c1`, 0% (inactive). As for `CCc1ccc(C(=O)NC2CCCCC2)s1`, the inhibition was 0% (inactive). The result for `COc1ccc(Cn2nnnc2C(c2cccs2)N2CCOCC2)cc1` (stereo not given) reads 3% (inactive); that for `O=C(O)CCN(CCC(=O)O)c1nnc(SCc2ccccc2)s1`, 2% (inactive); that for `CCCOC(=O)CSc1nc(N)c(C#N)c(CC)c1C#N`, 8% (inactive).

Take `COC(=O)C1C(=O)c2c([nH]c(C(=O)OCCOC(C)C)c2C)CC1C` (stereo not given): the inhibition is 0% (inactive). The result for `Oc1ccccc1-c1nnc(COc2ccc(Cl)cc2Cl)o1` reads 1% (inactive).
